Experimental data: PMC12136788
Numbering of substitutions follows the chain as printed. Whole data set: some 24,000 sequences, median “enrichment r” near 0.99, cut for the highest 2% near 3.7. What follows is part of a selection rich in the highest values, with near analogues and random picks from the rest.

T1: UNK ZnF1-3 (human, UniProt Q9C0B0 31-174)
T1 sequence: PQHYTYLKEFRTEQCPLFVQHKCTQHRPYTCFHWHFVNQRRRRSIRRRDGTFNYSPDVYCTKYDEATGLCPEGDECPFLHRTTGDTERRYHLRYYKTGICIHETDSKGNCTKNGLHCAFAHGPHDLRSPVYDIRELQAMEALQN

B1: chr7:140404665:140404666:+_ENSG00000090266_ENST00000247866|hu_hu|hu_hu_hu_mus_False|28_98 (ssRNA)
RNA: GGGAGUUCUACAGUCCGACGAUCUGCUCCUACUCGUAGGCUGAGUCUACAGUGUCAGUCCUCGUCAUCAGGAGGGAUUCCCAGUUCUUCAUCUGUCCACUGUGAAGGAUCAGGAUAUGAAAAGUGACCCAGCACAGCAUCCGACAACAGAGGAUUGAGCAUCA
B2: chr9:34402745:34402746:-_ENSG00000164970_ENST00000297620|hu_hu|motif|central (ssRNA)
RNA: GGGAGUUCUACAGUCCGACGAUCGGGGACGACCAGCCUUGUUCGGGCCAUGACAUUGUUCUUCUUGGGUUGCUGGUUGACAGGGCGGCCCAUGCUGCCAUUCUUCAGGGAGCCCUUCCGGGCCAGCUCCCGCUGCUUCUCCUCCAACAGAGGAUUGAGCAUCA
B3: chr2:153237265:153237266:-_ENSMUSG00000061411_ENSMUST00000109784|mus_mus|mus_mus_mus_hu_False|1_98 (ssRNA)
RNA: GGGAGUUCUACAGUCCGACGAUCAAAAAAAAAAAAAGAAAAGUGUCCUUGUGCCCAAAGUCUCAGGUGCUUGGAGUGUGGCUAGAAACAGCUCUUUUGGAUCCCACCUCUUUCAAAAACAAAAUGUACCAACUGGUAGGCAGGCAACAGAGGAUUGAGCAUCA
B4: chr2:153237265:153237266:-_ENSMUSG00000061411_ENSMUST00000109784|mus_mus|mus_mus_mus_hu_False|1_108 (ssRNA)
RNA: B3 RNA with A32G, G37A
B5: chr2:153237265:153237266:-_ENSMUSG00000061411_ENSMUST00000109784|mus_mus|mus_mus_mus_hu_False|98_98 (ssRNA)
RNA: B3 RNA with A137G, G138A, C140G, A141C, G142A
B6: chr11:86532819:86532820:-_ENSMUSG00000047126_ENSMUST00000103186|perfect_dup|FALSE|FALSE (ssRNA)
RNA: GGGAGUUCUACAGUCCGACGAUCCAUGGCUCUGAGACAUUCUAGGGAGUCUUCUACUGAUAAGGAACCAAAGUAGUUGACUAACCACUCAGGGUUAAGAAGAUGGGUGUGAACCACUGCACGUUUUAUAUCAUAUAAAUCAGUCAACAGAGGAUUGAGCAUCA

Each binder was assayed against T1, UNK ZnF1-3 (assay: nsRBNS (natural sequence RNA bind-n-seq); RBNS binding buffer (assumed for nsRBNS): 25 mM Tris pH 7.5, 150 mM KCl, 3 mM MgCl2, 0.01% Triton X-100, 500 ug/ml BSA, 20 U/ml SUPERase-In, 4 C; UNK is unkempt and MSI1 is Musashi-1; names of the RNAs are library labels; protein concentration not given here; high values mean tight binding).

Q: With B1 as the binder, how does the binding signal read?
A: Its binding signal is 0.773 enrichment R.

Q: B2 was tested. Which binding signal did it give?
A: Its binding signal is 0.859 enrichment R.

Q: How did the binding signal turn out when B3 was run?
A: The binding signal was 4.8 enrichment R.

Q: For B4, which binding signal is on record?
A: Its binding signal is 4.2 enrichment R.

Q: For B5, which binding signal is on record?
A: The binding signal was 3.61 enrichment R.

Q: B6 was tested. Which binding signal did it give?
A: The binding signal was 1.15 enrichment R.
